Rows were chosen to be rich in hits. Some 2.2% of all compounds tested hit in one or more screens of this group.
PfHsp90 set2: growth inhibition of yeast expressing Plasmodium Hsp90 | S. cerevisiae expressing PfHsp90, BacTiter-Glo ATP, 48 h; yeast lacking PDR1 and PDR3 efflux regulators | inhibition, % at 9.4 µM | 310,000 tested, 0.32% active;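 active = every replicate shows inhibition above about 80%, whatever the replicate mean, limit read from the data; inconclusive = mean inhibition reaches the set limit but some replicate falls short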;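 note: 0% = DMSO neutral controls and 100% = 20 µM radicicol positive controls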
Calb FLC: C. albicans growth modulation with fluconazole; growth inhibition, % (no concentration beside the values); C. albicans CaCi-2 (fluconazole-resistant clinical isolate) + fluconazole, Alamar Blue growth, 48 h; 300,000 tested, 0.57% active;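 active = growth inhibition above about 58% in most replicates, limit read from the data, passing the limit was not always enough; inconclusive = exactly half the replicates above a set limit; inactive = most replicates below a set limit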;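 note: all wells also contain fluconazole at 8 µg/ml as a sub-toxic cotreatment; 0% = median of DMSO wells and 100% = median of geldanamycin control wells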
Shn3 inh set2: reduces Shn3 3'UTR luciferase signal in osteoblasts. Clone20 osteoblast Shn3 3'UTR firefly luciferase, 24 h. inhibition, % at 12.5 µM. 360,000 tested, 0.52% active;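 active = mean inhibition of at least 75% with every replicate also reaching 75%; inconclusive = mean inhibition at least 75% but some replicate below; inactive = mean inhibition below 75%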;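 note: 0% = median of neutral control wells and 100% = pilot-screen positive control compound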
CSC inhib: blocks cancer stem cells | cancer stem cell-like cells viability, luminescence | inhibition, % at 7.5 µM | 300,000 tested, 1.1% active; in the data active = inhibition above about 75%; inconclusive = no clear call, values can overlap the other calls; tested in HMLE shEcad cells
Beta apoptosis: beta cell apoptosis inhibition | INS-1E cytokine-induced death, ATP luminescence, 48 h; percent of positive-control rescue, neutral wells zero | AID 435005 | 300,000 tested, 0.8% active | protection from apoptosis, % (test concentration not listed);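 active = Every replicate reaches about 75%, or at least half do and their mean reaches it too, limit read from the data; inconclusive = At least half of replicates reach the limit but their mean does not; inactive = Under half of replicates reach the limit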;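 note: 0% = cytokine-treated negative control wells and 100% = positive control rescue; higher means more ATP so stronger rescue from cytokine killing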
* = called active by the depositor; u = inconclusive; x = not tested or not shown.

SMILES	PfHsp90 set2	Calb FLC	Shn3 inh set2	CSC inhib	Beta apoptosis
O=C1C=C(c2ccc(Cl)c(C(F)(F)F)c2)C[C@@H](c2ccc3c(c2)OCO3)C1	-13	x	0	110*	-3
CCCOc1ccc2ccccc2c1/C=C1\SC(=O)NC1=O	105*	45	3	56	14
CCOCCCNC(=O)c1cc2c(s1)-c1ccccc1SC2	-3	2	-31	4	-3
COc1cc(C(C(=O)NC2CCCC2)N(CCO)C(=O)Cn2nnc(-c3ccc(C)o3)n2)ccc1O (configuration not stated)	5	-5	6	-4	3
O=C(Nc1ccccn1)C1CCN(c2ncnc3c2nc2n3CCCCC2)CC1	2	-1	49	-16	-8
N=c1n(Cc2ccc(Cl)cc2)c2ccccc2n1CC(O)COc1ccccc1 (configuration not stated)	1	30	86*	3	8
COc1ccccc1CNC(=O)CCNS(=O)(=O)/C=C/c1ccc(C)cc1	15	x	-3	-9	0
O=C(NCC(=O)N1CCN(c2ccccc2F)CC1)c1ccc(Br)o1	17	0	-1	x	2
Cc1ccc(NS(=O)(=O)c2cccc(C(=O)NC3CCN(Cc4ccccc4)CC3)c2)cc1	16	x	45	x	x
O=C(Nn1cnnc1)c1ccccc1Cl	0	3	11	-7	-8
CCN(CC)C(=O)c1ccc(Oc2ccc([N+](=O)[O-])cc2Cl)cc1	-39	-7	6	2	4
Cc1cccc(OCC(O)Cn2c(=N)n(Cc3ccccc3)c3ccccc32)c1 (configuration not stated)	6	0	52	27	1
Cn1cc([N+](=O)[O-])c(C(=O)Nc2nc(-c3ccc(Cl)cc3)cs2)n1	-17	-17	41	103*	x
CS(=O)(=O)c1ncc(Cl)c(C(=O)Nc2ccc(N3CCOCC3)cc2)n1	4	-6	94*	u	-6
Cc1cc(-c2csc3nc[nH]c(=S)c23)cc(C)c1C	-32	49	-5	104*	22
CS(=O)(=O)N1CCN(c2ccc(NC(=O)c3ccc([N+](=O)[O-])o3)cc2)CC1	-11	8	97*	x	x
O=C1ON=C(c2ccc(Cl)cc2)/C1=C/c1ccc(O)cc1	x	-2	-1	79*	-36
C#CCOCCOCCOCCNc1nc(N2CCN(C(=O)CCCCCCCCCCNC(=O)Cn3cc(C[C@@H](C)O)nn3)CC2)nc(N2CCN(C(=O)CCCCCCCCCCNC(=O)[C@H](CCCCN)n3cc(C[C@@H](C)CC)nn3)CC2)n1	9	x	84	89*	63
O=C(CNc1ccccc1)N/N=C/c1ccc([N+](=O)[O-])cc1	-2	7	-7	-1	-3
CCN1CCN(Cc2c3ccccc3cc3ccccc23)CC1	-4	-7	2	-14	3
Cc1c(Nc2cc(N3CCOCC3)c3nonc3c2[N+](=O)[O-])c(=O)n(-c2ccccc2)n1C	x	-14	x	13	x
CC(C)(C)c1nnc(N/N=C/c2ccccc2O)n(N)c1=O	-22	-31	90*	x	x
CCOc1ccc(NC(=O)CSc2ccc(-c3cccnc3)nn2)cc1	-7	9	-15	1	2
Cc1ccc(N2C(=O)C3C4C=CC(CNC(=S)N5CCN(c6ccccc6)CC5)(O4)C3C2=O)cc1 (configuration not stated)	104*	-3	x	19	0
CCOC(=O)C(=NC1CCS(=O)(=O)C1)NNc1ccc(Br)cc1 (configuration not stated)	18	112*	-18	-8	-1
SMILES	PfHsp90 set2	Calb FLC	Shn3 inh set2	CSC inhib	Beta apoptosis
O=C(N/N=C/c1ccc(O)cc1)c1cccc(C(F)(F)F)c1	4	27	-6	-10	-9
Cc1ccc(NS(=O)(=O)c2ccc(C)c(NC(=S)NCCN3CCOCC3)c2)c(C)c1	0	x	8	-14	-7
COc1ccc(S(=O)(=O)Nc2cccc(S(=O)(=O)N3CCCCCC3)c2)cc1	-14	2	3	-7	-2
CCOc1cc(CNCCCN2CCOCC2)cc(Br)c1OCc1ccccc1Cl	21	1	86*	-5	17
Cn1nnnc1Sc1ncnc2scc(-c3cccc4c3sc3ccccc34)c12	-39	x	4	111*	3
O=c1ccn(Cc2ccccc2)cc1	x	13	-10	-27	-5
